From the supplement of paper PMC13380429

System: Vero E6 infected with SARS-CoV-2
Assay: SARS-CoV-2 infection rate relative to infected DMSO; higher = more infection, active = 60 or less
Conditions: 24 h

| Compound | SARS-CoV-2 infection rate |
| --- | --- |
| COc1ccc2[nH]c([S+]([O-])Cc3ncc(C)c(OC)c3C)nc2c1 (stereo not given) [omeprazole-magnesium] (10 µM) | 116% (inactive) |
| CCOC(=O)N1CSC[C@H]1C(=O)O [telmesteine] (10 µM) | 99.5% (inactive) |
| O=S(=O)(N[C@H]1CC[C@@](c2cc(F)ccc2F)(S(=O)(=O)c2ccc(Cl)cc2)CC1)C(F)(F)F (10 µM) | 104% (inactive) |
| N=C(N)c1ccc(OCCCCCOc2ccc(C(=N)N)cc2)cc1 [pentamidine] (10 µM) | 109% (inactive) |
| CCn1nc(C(=O)O)c(=O)c2cc3c(cc21)OCO3 [cinoxacin] (10 µM) | 104% (inactive) |
| CN/C(=N\S(=O)(=O)c1ccc(Cl)cc1)N1C[C@H](c2ccccc2)C(c2ccc(Cl)cc2)=N1 (racemic) (10 µM) | 114% (inactive) |
| Cc1nc[nH]c1CCN [4-methylhistamine] (10 µM) | 99.5% (inactive) |
| COC(=O)Nc1ccc(-c2nc(N3CCOCC3)c3cnn(C4CCN(Cc5cccnc5)CC4)c3n2)cc1 (10 µM) | 104% (inactive) |
| Cc1ccsc1C(=CCCN1CCC[C@@H](C(=O)O)C1)c1sccc1C [tiagabine] (10 µM) | 109% (inactive) |
| CCN(CC)CCOc1ccc(Nc2ncc3cc(-c4c(Cl)cccc4Cl)c(=O)n(C)c3n2)cc1 (10 µM) | 123% (inactive) |
| C[C@]12CC[C@H](O)CC1=CC[C@@H]1[C@@H]2CC[C@]2(C)C(c3cccnc3)=CC[C@@H]12 [Abiraterone (CB-7598)] (10 µM) | 115% (inactive) |
| O=C(Nc1cc(C(F)(F)F)cc(C(F)(F)F)c1)Nc1c(Br)cc(Br)cc1-c1nnn[nH]1 (10 µM) | 104% (inactive) |
| OC[C@H]1NCC[C@@H](O)[C@@H]1O [fagomine] (10 µM) | 105% (inactive) |
| O=C(NC1CCOCC1)c1ccc(-c2cc(-c3c[nH]nc3-c3ccccn3)ccn2)cc1 (10 µM) | 114% (inactive) |
| Cc1cc(C)nc(SCC(=O)Nc2ncc(Cc3cccc4ccccc34)s2)n1 (10 µM) | 96.5% (inactive) |
| O=C(O)CCCN1C(=O)c2cccc3cccc(c23)C1=O [isodibut] (10 µM) | 104% (inactive) |
| CCCCCCCCOc1ccccc1C(=O)Nc1ccc(C(=O)OCC[N+](C)(CC)CC)cc1 [otilonium] (10 µM) | 101% (inactive) |
| COc1cc(C[C@H]2c3cc(OC)c(OC)cc3CCN2C)c(Oc2cc3c(cc2OC)-c2c(OC)c(OC)cc4c2[C@H](C3)N(C)CC4)cc1OC [thaliblastine] (10 µM) | 30.5% (active) |
| N#C/C(=C\c1ccc(O)c(O)c1)C(=O)NCCCc1ccccc1 (0.833333 µM) | 119% (inactive) |
| O=C(Nc1ccc(S(=O)(=O)Nc2ccccc2Cl)c(Cl)c1)c1ccccn1 (10 µM) | 114% (inactive) |
| c1ccc(CNCc2ccc(CN3CCCNCCNCCCNCC3)cc2)nc1 (10 µM) | 100% (inactive) |
| C[C@@H]1O[C@@H](O[C@@H]2[C@@H](O)[C@H](OCCc3ccc(O)c(O)c3)O[C@H](CO)[C@H]2OC(=O)/C=C/c2ccc(O)c(O)c2)[C@H](O)[C@H](O)[C@H]1O [verbascoside] (10 µM) | 104% (inactive) |
| COC(=O)c1ccc2c(c1)NC(=O)/C2=C(\Nc1ccc(N(C)C(=O)CN2CCN(C)CC2)cc1)c1ccccc1 [nintedanib] (10 µM) | 108% (inactive) |
| C/C(=N\NC(=O)[C@@H]1C(=O)NC[C@H]1c1ccccc1)c1cccc(Br)c1 (10 µM) | 112% (inactive) |
| CN[C@@H](C)[C@H](O)c1ccccc1 [ephedrine] (10 µM) | 106% (inactive) |
| CCCOC(=O)c1ccccc1 [propyl-benzoate] (10 µM) | 90% (inactive) |
| Cc1cc(O)c(C(=O)N[C@@H](C(=O)N[C@@H]2C(=O)N3C(C(=O)O)=C(CSc4nnnn4C)CS[C@H]23)c2ccc(O)cc2)cn1 [cefpiramide] (10 µM) | 106% (inactive) |
| Nc1n[nH]c2nc3ccccc3nc12 [CDK1-5-inhibitor] (10 µM) | 112% (inactive) |
| NC(=O)C(c1ccccc1)(c1ccccc1)[C@@H]1CCN(CCc2ccc3c(c2)CCO3)C1 [darifenacin] (10 µM) | 106% (inactive) |
| Nc1nc(Nc2ccc(S(N)(=O)=O)cc2)nn1C(=O)c1c(F)cccc1F (0.833333 µM) | 120% (inactive) |
